Source: PubChem BioAssay AID463173 (ICCB-Longwood Screening Facility, Harvard Medical School, 2010)
Among all 52,000 compounds or so, about 4,300 (8.3%) were called active. What follows is part of a selection rich in actives, with near analogues and random picks from the rest. Unmarked numbers belong to inactive results. No stated cut-off is given here; in the data, active means survival mostly below about 52% (no sharp cut-off); inactive means mostly above about 56%.

system: DeltatarO mutant; assay: growth inhibition of S. aureus wild type versus tarO mutant, primary screen, teichoic acid synthesis inhibitors, RN4220, OD600 (AID 463173); details: OD600, 18 h, hits give low values, screened at 18.75 µg/mL (by protocol)

In order of falling survival:
1. CC(=O)c1c(C)oc2c(Cl)cc(NS(=O)(=O)c3cc(C)c(C)cc3C)cc12  157%
2. Cc1ccc(CSc2oc(-c3cccs3)nc2S(=O)(=O)c2ccc(C)cc2)cc1  135%
3. Cc1csc2nc(COC(=O)c3ccc(NC(=O)C(C)Oc4ccccc4)cc3)cc(=O)n12 (stereo not drawn)  134%
4. O=C(CCS(=O)(=O)c1ccc(Br)s1)Nc1c(F)cccc1F  128%
5. Cn1cc(C(=O)N2CCN(c3cccc(Cl)c3)CC2)c(=O)c2cc(S(=O)(=O)N3CCCC3)ccc21  128%
6. CC(C)c1ccc(NC(=O)CCS(=O)(=O)c2ccc(Br)s2)cc1  114%
7. COc1cc(Br)c(/C=C(\C#N)c2nc3ccccc3[nH]2)cc1OC  110%
8. Cc1ccc(CCNc2nc3c(S(=O)(=O)c4ccc(C)cc4)nnn3c3ccsc23)cc1  108%
9. Cn1c(O)c(N=NC(=O)c2ccccc2)c2ccccc21  105%
10. CCCCc1c(C(=O)O)cccc1C(=O)O  103%
11. CC(=O)N1CCCc2cc(S(=O)(=O)N(CCN(C)C)Cc3ccccc3)ccc21  102%
12. COc1ccc(CCNC(=O)CSc2n[nH]c(-c3ccccc3Cl)n2)cc1OC  101%
13. O=C(Nc1ccc(N2CCC(N3CCCCC3)CC2)c(C(=O)O)c1)c1ccc(Br)cc1  101%
14. CCOc1ccc(-c2nonc2NC(=O)c2ccc(C)cc2)cc1OCC  100%
15. Cc1cc(C)cc(NC(=O)CCc2c(C)nc3c4cccnc4nn3c2C)c1  99%
16. COc1ccccc1NC(=O)CN1C(=O)CSc2ccc(S(=O)(=O)N3CCCC3)cc21  99%
17. Cc1cc(C)cc(N2C(=O)CSC23C(=O)N(CC(=O)Nc2ccc(F)cc2F)c2ccccc23)c1 (stereo not drawn)  99%
18. COc1ccc(NC(=O)Cn2c(=O)n(-c3ccccc3)c(=O)c3c4c(sc32)CCCC4)cc1  98%
19. COc1ccc(CNc2oc(-c3ccc(COc4ccc(Cl)cc4)o3)nc2C#N)cc1  97%
20. Cc1ccc(NC(=O)C(=O)NCC2(c3ccccc3)CCCC2)cc1Cl  97%
21. O=C(Nc1ccc(N2CCC(N3CCCCC3)CC2)c(C(=O)O)c1)c1ccccc1  96%
22. O=C(Cn1c(=O)nc(-c2ccccc2F)c2cc(Cl)ccc21)Nc1ccccc1C(F)(F)F  96%
23. CCOc1ccc(NC(=O)Cn2c(=O)n(-c3cccc(OC)c3)c(=O)c3c4c(sc32)CCCC4)cc1  95%
24. COc1ccc(C(=O)Nc2ccc(N3CCN(c4ccccc4)CC3)c(C(=O)O)c2)cc1  94%
25. CCc1ccc(CNC(=O)Cc2ccc(NC(=O)N3CCSc4ncccc43)cc2)cc1  94%
26. Cc1cccc(/C=C(\C#N)c2nc3ccccc3c(=O)[nH]2)c1  91%
27. COc1cccc(NC(=O)CCS(=O)(=O)c2ccc3c(c2)oc(=O)n3C)c1  89%
28. Oc1ccc(-c2nnc(SCc3ccc(Cl)cc3)o2)cc1  89%
29. CCc1ccc(-c2cc(C)no2)cc1S(=O)(=O)N1CCN(c2cccc(Cl)c2)CC1  89%
30. CCOC(=O)c1ccccc1NC(=O)CCc1c(C)nc2ncnn2c1C  87%
31. CCOc1ccc(-c2nonc2NC(=O)c2oc3cc(C)ccc3c2C)cc1OCC  87%
32. COc1ccc(OC)c(-c2noc(N3CCN(c4cc(C)ccc4C)CC3)n2)c1  87%
33. CC(C)C(=O)N1C2CCC1CC(O)(c1ccccc1F)C2 (stereo not drawn)  86%
34. COc1ccc2c(c1)c1c(c(=O)n(-c3cccc(C)c3)c(=O)n1Cc1cccc(Cl)c1)n2C  84%
35. CCN(Cc1ccccc1)C(=O)Cn1c(=O)n(-c2ccc(C)c(C)c2)c(=O)c2c(C)c(C)sc21  84%
36. CNS(=O)(=O)c1cn(CC(=O)Nc2ccc(C)c(N(C)C)c2)cc1S(=O)(=O)NC  83%
37. Cc1ccc(NC(=O)c2ccc(NC(=O)CCS(=O)(=O)c3cccs3)cc2)cc1F  81%
38. CCCNC(=O)N1CCCN(S(=O)(=O)c2ccc3c(ccn3CC)c2)CC1  79%
39. Cc1cc(C)cc(NC(=O)c2cnn(-c3ccc(C)c(C)c3)c2C2CCNCC2)c1  78%
40. Cc1cccc(NS(=O)(=O)c2ccc3c(c2)CC(C)N3C(=O)C2CCC2)c1C (stereo not drawn)  78%
41. Cc1oc(-c2ccc(C(=O)NCc3ccccc3F)cc2)nc1COc1ccccc1  77%
42. CCN(Cc1ccccc1)C(=O)Cn1c(=O)n(-c2ccc(Cl)cc2)c(=O)c2c(C)c(C)sc21  76%
43. Cc1ccc(C)c(NC(=O)Cn2c(=O)n(CCC(C)C)c(=O)c3cccnc32)c1  76%
44. Cc1cc(-c2ccc(C)c(S(=O)(=O)Nc3cccc(C)n3)c2)on1  75%
45. COc1cc2c(cc1OC)C(COc1ccc3c(C)cc(=O)oc3c1)N(C(=O)c1ccc(C)c(C)c1)CC2 (stereo not drawn)  74%
46. COc1cccc(CNC(=O)c2ccc(Cn3c(SCc4ccccc4)nc4cccnc43)cc2)c1  74%
47. COc1ccccc1-c1nnc(SCCOc2ccccc2C)o1  73%
48. NC(CSC1CCCCO1)C(=O)O (stereo not drawn)  73%
49. Cc1ccc(CSc2nnc3[nH]c(=O)cc(C)n23)cc1  71%
50. CCOC(=O)c1cccc(NC(=O)CCS(=O)(=O)c2ccc(Br)s2)c1  71%
51. Cc1ccc(NC(=O)CSc2nc3c(oc4ccccc43)c(=O)n2Cc2ccco2)cc1  70%
52. CN(Cc1ccccc1)c1nc2c(S(=O)(=O)c3ccccc3)nnn2c2ccsc12  70%
53. Cc1ccc2c(c1)c(=O)c(S(=O)(=O)c1ccc(F)cc1)cn2CC(=O)Nc1ccc2c(c1)OCO2  70%
54. Cc1cc(C)c(S(=O)(=O)NCC(c2ccc(N(C)C)cc2)N2CCOCC2)c(C)c1 (stereo not drawn)  69%
55. COc1cccc(CSc2nc3n(n2)C(c2ccccc2C)C(C(=O)Nc2ccccc2OC)=C(C)N3)c1 (stereo not drawn)  69%
56. CC(=O)c1ccc(NC(=O)c2ccc(NC(=O)CCS(=O)(=O)c3cccs3)cc2)cc1  69%
57. N#Cc1c[nH]n2c(=O)cc(Cc3ccccc3)nc12  68%
58. COc1cccc(CN(Cc2ccco2)C(c2ccc(OC)c(OC)c2)c2nnnn2Cc2ccccc2)c1 (stereo not drawn)  67%
59. CC(=O)N1CCCc2cc(S(=O)(=O)N3CCCC(C(=O)Nc4cccc(Cl)c4C)C3)ccc21 (stereo not drawn)  67%
60. N#C/C(=C\c1ccccc1F)c1nc2ccccc2c(=O)[nH]1  66%
61. Cc1ccc(CSc2oc(-c3cccs3)nc2S(=O)(=O)c2ccccc2)cc1  65%
62. Cc1ccc(S(=O)(=O)c2nnn3c2nc(NCCc2ccccc2)c2sccc23)cc1  65%
63. CCOC(=O)c1c(C)oc2nc(C)nc(NCC3CCN(Cc4cccc(Cl)c4)CC3)c12  62%
64. CCN(CC)c1nc2c(S(=O)(=O)c3cccc(Cl)c3)nnn2c2ccsc12  62%
65. COC(=O)c1ccc(NC(=O)CCS(=O)(=O)c2ccc(Br)s2)cc1  60%
66. CCCCS(=O)(=O)c1oc(-c2cccs2)nc1S(=O)(=O)c1ccc(F)cc1  56%
67. CC(=O)c1ccc(N2CCN(c3ccc(NC(=O)c4ccc(F)cc4)cc3C(=O)O)CC2)cc1  55%
68. CCCOc1ccc(-c2nonc2NC(=O)c2oc3ccc(C)cc3c2C)cc1OCCC  49%
69. COc1cccc(/C=C(\C#N)c2nc3ccc(C)cc3[nH]2)c1  46%
70. CCOc1ccc(-c2nonc2NC(=O)c2oc3ccc(C)cc3c2C)cc1OCC  43%
71. CCCSc1oc(-c2cccs2)nc1S(=O)(=O)c1ccc(C)cc1  41%

For `CCOc1ccc(NC(=O)Cn2c(=O)n(-c3ccccc3)c(=O)c3c4c(sc32)CCCC4)cc1`, the survival was 90% (active).
`CCOc1ccc(-n2c(=O)c3c(C)c(C)sc3n(CC(=O)N(CC)Cc3ccccc3)c2=O)cc1` was tested, and the survival was 45% (active).
For `Cc1ccc2nc(/C(C#N)=C/c3ccccc3F)[nH]c2c1`, the survival was 31% (active).
`Cc1ccc2nc(/C(C#N)=C/c3cccc(Br)c3)[nH]c2c1` was tested, and the survival was 3% (active).
`CCOc1ccccc1-c1nnc(SCc2ccc(Cl)cc2)o1` was tested, and the survival was -1% (active).
In the case of `CCOc1ccc(-c2nonc2NC(=O)c2oc3cc(C)c(C)cc3c2C)cc1OCC`, the survival is reported as 43% (active).
With `CCOc1ccc(-c2nonc2NC(=O)c2oc3c(C)c(C)ccc3c2C)cc1OCC` the survival was 34% (active).
`CCCCS(=O)(=O)c1oc(-c2cccs2)nc1S(=O)(=O)c1ccccc1` was tested, and the survival was -5% (active).
In the case of `CCCCCS(=O)(=O)c1oc(-c2cccs2)nc1S(=O)(=O)c1ccc(C)cc1`, the survival is reported as 3% (active).
`O=C(Nc1ccc(N2CCN(CCOc3ccc(Cl)cc3)CC2)c(C(=O)O)c1)c1ccc(F)cc1` was tested, and the survival was 20% (active).
In the case of `O=C(Nc1ccc(N2CCOCC2)c(C(=O)O)c1)c1ccc(Br)cc1`, the survival is reported as 8% (active).
`O=C(CCS(=O)(=O)c1ccc(Br)s1)Nc1cc(C(F)(F)F)cc(C(F)(F)F)c1` was tested, and the survival was 42% (active).
With `CC(=O)c1cccc(NC(=O)CCS(=O)(=O)c2ccc(Br)s2)c1` the survival was 43% (active).
For `Cc1cc(NC(=O)c2ccc(NC(=O)CCS(=O)(=O)c3cccs3)cc2)ccc1Br`, the survival was 35% (active).
With `Cc1ccc(CCNc2nc3c(S(=O)(=O)c4ccccc4)nnn3c3ccsc23)cc1` the survival was 62% (active).
In the case of `CN(Cc1ccccc1)c1nc2c(S(=O)(=O)c3cccc(Cl)c3)nnn2c2ccsc12`, the survival is reported as 36% (active).
With `CCCCc1cc(O)c(CCCC)c(O)c1` the survival was 12% (active).
